Experimental data reported in PubChem BioAssay AID720513 (Broad Institute, 2013).
The whole screen tested about 2,100 compounds, of which about 480 (23%) were called active. Inconclusive results (about 5%) are left out.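 The calls were made as follows: active = fitted curve reaches 40% activation at or below the top valid concentration, in every replicate test; inconclusive = replicate tests disagree on the call; inactive = the rest, including activity in the opposite direction.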 These entries were drawn from the full list. Results with a measured potency or affinity are listed apart.

experiment: PGC1a acetylation increase, cellular AlphaLISA – cell-based, cherry-picked samples, set 6, dose response (AID 720513); conditions: U2OS PGC1a acetylation AlphaLISA, overnight, 0 = neutral, -100 = inhibitor control; series mostly up to 19.5 µM;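 also: cells made to overexpress flag tagged PGC1a plus GCN5 acetyltransferase by viral infection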

outcome, inactive:
COc1ccccc1CNS(=O)(=O)c1cc(C)ccc1OC
C[C@@H]1CN([C@@H](C)CO)C(=O)CCCn2nncc2CO[C@H]1CN(C)Cc1ccc(O)cc1
CCOc1ccc(N(CC(=O)Nc2ccccc2OC)S(=O)(=O)c2ccccc2)cc1
C[C@@H]1CCCCO[C@H](CN(C)Cc2ccc3c(c2)OCO3)[C@@H](C)CN([C@@H](C)CO)C(=O)c2cc(NC(=O)Nc3ccc(C(F)(F)F)cc3)ccc2O1
CC(=O)c1cccc(-c2ccnc3c2CC(C(=O)NCC2CC2)O3)c1 (configuration not stated)
CC(=O)c1cccc(-c2ccnc3c2CC(C(=O)Nc2ccc4c(c2)OCO4)O3)c1 (configuration not stated)
O=C(CSc1nnc(-c2ccncc2)n1-c1ccc(Cl)cc1)NCc1cccs1
O=C(NCc1ccccc1)C1Cc2c(-c3ccc4c(c3)OCO4)ccnc2O1 (configuration not stated)
COc1ccc(-c2[nH]ncc2-c2ccc3c(c2)OCCO3)c(O)c1
Cn1nc(C(=O)N2CCCCC2)c2c1-c1ccccc1S(=O)(=O)C2
Cc1cc(-c2c(C)[nH]n(-c3ccc(Cl)cc3)c2=O)n(-c2ccccc2)n1
CC(C)(C)c1ccc(-n2nc(C#N)c(Cl)cc2=O)cc1
COc1ccc(CN(C)C[C@@H]2OCCCC[C@@H](C)Oc3ccc(NS(C)(=O)=O)cc3C(=O)N([C@H](C)CO)C[C@@H]2C)cc1
CC(C)(C)NS(=O)(=O)c1ccc(-c2csnn2)s1
CC(C)CC#Cc1ccc2c(c1)O[C@H](CN(C)C)[C@@H](C)CN([C@H](C)CO)S2(=O)=O
CCC1(CC)Cc2ccccc2-c2nc(CN(C)C)[nH]c(=O)c21
COc1cc(C(C)=O)ccc1OCC(O)CN1CCN(c2ccc(C)c(C)c2)CC1 (configuration not stated)
CC(=O)c1ccc(N2CCN(S(=O)(=O)c3csc(C(N)=O)c3)CC2)cc1
C[C@@H]1CN([C@H](C)CO)C(=O)c2cc(-c3ccccc3)cnc2O[C@@H]1CN(C)C(=O)Cc1ccccc1
COc1ccc(-c2cnc3c(c2)C(=O)N([C@H](C)CO)C[C@H](C)[C@@H](CN(C)C(=O)C2CC2)O3)cc1
C[C@@H]1CN([C@H](C)CO)C(=O)CCCn2cc(nn2)CO[C@@H]1CN(C)C(=O)OCc1ccccc1
COc1ccc(CN(C)C[C@H]2Oc3ccc(NC(=O)Cc4cn(C)c5ccccc45)cc3CC(=O)N([C@@H](C)CO)C[C@@H]2C)cc1
COc1ccc(-c2cnc3c(c2)C(=O)N([C@H](C)CO)C[C@H](C)[C@@H](CN(C)C(=O)C2CCC2)O3)cc1
CCCCC(C(=O)O)C(C)CC(=O)Nc1nncs1 (configuration not stated)
C[C@@H]1CN([C@@H](C)CO)C(=O)c2cc(C3=CCCC3)cnc2O[C@H]1CN(C)C(=O)Nc1cccc(F)c1
CCOc1ccc(CN2CCNC(=O)C2CC(=O)NCc2ccccn2)cc1 (configuration not stated)
CSCCC(NC(=O)OC(C)(C)C)C(=O)Oc1ccc2c(=O)c(-c3ccc4c(c3)OCCO4)coc2c1 (configuration not stated)
O=C(C1CCCO1)N1CCN(Cc2c(O)ccc3ccccc23)CC1 (configuration not stated)
C[C@@H]1CCCCO[C@H](CN(C)Cc2ccc(C(F)(F)F)cc2)[C@H](C)CN([C@@H](C)CO)C(=O)c2cc(NC(=O)NC3CCCCC3)ccc2O1
COc1ccc(CN(Cc2cccn2C)S(=O)(=O)c2ccccc2)cc1
COc1cccc(-c2noc(C3CCCN(C(=O)Cc4ccccc4)C3)n2)c1 (configuration not stated)
C[C@H]1CN([C@@H](C)CO)S(=O)(=O)c2ccc(Br)cc2O[C@H]1CN(C)S(C)(=O)=O
C[C@H](CO)N1C[C@H](C)[C@H](CN(C)Cc2ccccc2)Oc2cc(Br)ccc2S1(=O)=O
COc1ccccc1C(NC(C)=O)c1cc(Cl)c2cccnc2c1O (configuration not stated)
CC(=O)c1cccc(-c2ccnc3c2CC(C(=O)NCc2ccco2)O3)c1 (configuration not stated)
Cc1ccc(CN(C(=O)Cn2nnc3ccccc32)C(C(=O)NCc2ccco2)c2cccs2)cc1 (configuration not stated)
CC(c1ccco1)N(C(=O)c1cc(Cl)cc(Cl)c1)c1ccccn1 (configuration not stated)
C[C@H](CO)N1C[C@H](C)[C@H](CN(C)S(=O)(=O)c2cn(C)cn2)OCCCC[C@H](C)Oc2ccc(NC(=O)Nc3cccc4ccccc34)cc2C1=O
Clc1ccc(C(c2ccccc2Cl)C(Cl)Cl)cc1 (configuration not stated)
CC(C)Cc1nn2c(=O)cc(O)nc2s1
Cc1ccc(S(=O)(=O)C(NC(=O)c2ccccc2)=C(Cl)Cl)cc1
Cc1ccc(C(CC(=O)O)NC(=O)CCNC(=O)c2ccco2)cc1 (configuration not stated)
Cc1cc(OCC(=O)O/N=C(\N)c2ccccc2)cc(C)c1Cl
CC(C)CC#Cc1ccc2c(c1)O[C@H](CN(C)Cc1ccccc1)[C@@H](C)CN([C@H](C)CO)S2(=O)=O
COc1cc(-c2cnc3c(NC=O)cc(-c4ccccc4Cl)cn23)cc(OC)c1OC
COc1cc(-c2cnc3c(NC=O)cc(-c4ccccc4)cn23)cc(OC)c1OC
O=C(O)c1cccc(N2C(=O)CSC2c2c(F)cccc2Cl)c1 (configuration not stated)
Cc1cc(C)c(NC(=O)c2ccc(S(=O)(=O)N(C)C)cc2)c(C)n1
OC[C@@H]1CN(Cc2ccccc2)C[C@H](n2cnc3c(NCc4ccco4)ncnc32)O1
CN(C)c1ncnc2c1ncn2C1OC(CO)C(O)C1O (configuration not stated)
CS(=O)(=O)N1CCCC(C(=O)NCc2ccccn2)C1 (configuration not stated)
COc1ccc(CN(C)C[C@@H]2OCCCC[C@H](C)Oc3ccc(NS(C)(=O)=O)cc3C(=O)N([C@@H](C)CO)C[C@@H]2C)cc1
C[C@@H]1CN([C@H](C)CO)C(=O)c2cc(C#CC(C)(C)O)cnc2O[C@H]1CN(C)C(=O)c1ccccc1F
COc1ccc(S(=O)(=O)N(C)C[C@H]2Oc3c(NS(=O)(=O)c4ccc(C)cc4)cccc3C(=O)N([C@H](C)CO)C[C@H]2C)cc1
Cc1ccc(-c2cnc3c(c2)C(=O)N([C@@H](C)CO)C[C@@H](C)[C@H](CN(C)C)O3)cc1
Cc1noc(C)c1NC(=O)N(C)C[C@H]1Oc2c(NC(=O)c3nc4ccccc4s3)cccc2C(=O)N([C@H](C)CO)C[C@H]1C
Cc1nn(C)c(C)c1N1C(=O)c2cccc3c(Br)ccc(c23)C1=O
CCC(=O)N1C[C@H](C)[C@@H](OC)CN(C)C(=O)c2cc(NC(=O)Nc3cccc(F)c3)ccc2OC[C@H]1C
C[C@H](CO)N1C[C@H](C)[C@@H](CN(C)Cc2ccc(Oc3ccccc3)cc2)Oc2ccc(N(C)C)cc2CC1=O
O=C(O)CSCC(=O)NCc1ccc(Cl)cc1Cl
Cc1cc(Br)ccc1NC(=O)CN(C)C(=O)CCSc1ccc(F)cc1
Cc1ccc(S(=O)(=O)N2CCN(C(=O)N3CCOCC3)CC2)cc1C
CC(=O)CS(=O)(=O)c1ccc(Oc2ccc(S(=O)(=O)CC(C)=O)cc2)cc1
COc1ccccc1N1CCN(c2ccc(-c3ccccc3)nn2)CC1
Cn1c(CO)cnc1SCC(=O)c1ccc(Cl)cc1
CCN(CC)C(=O)CSc1nnc(-c2cccnc2)n1Cc1ccccc1
Cc1ccc(S(=O)(=O)NC2=NCCCCC2)cc1
Cc1ccc(S(=O)(=O)N[C@H]2C=C[C@@H](CC(=O)NCCN3CCCCC3)O[C@H]2CO)cc1
Cc1ccc(S(=O)(=O)N[C@H]2C=C[C@H](CC(=O)NCCN3CCCCC3)O[C@H]2CO)cc1
Cc1ccc2c(Cl)cc(Cl)c(OCc3c(C)noc3C)c2n1
COc1ccc(-n2c(SCC#N)nnc2-c2cccnc2)cc1
COc1ccc(-c2cc(-c3ccccc3)c(C#N)c(S(C)=O)n2)cc1 (configuration not stated)
O=C(CC(C(=O)O)c1c[nH]c2ccccc12)c1ccccc1 (configuration not stated)
CN(NC(=O)c1ccccc1)C1=NS(=O)(=O)c2ccccc21
COc1ccc(-c2cc(C(F)(F)F)nc(S(C)(=O)=O)n2)cc1
C=CCNS(=O)(=O)c1cccc2cc(C(=O)O)c(O)cc12
O=C(C=Cc1ccccc1)CC(c1ccccc1)N1CCOCC1 (configuration not stated)
CCCCOc1ccc(C(=O)C(CN2CCOCC2)c2ccccc2)cc1 (configuration not stated)
COC(=O)COc1c(/C=C\c2nc(O)c([N+](=O)[O-])c(=O)[nH]2)cccc1OC
COc1cccc(C(=O)Nn2cnnc2)c1OC
Cc1ccc(N)cc1S(=O)(=O)N(C)C
COc1ccc(C(=O)NCCCSC)cc1OC1CCN(C(C)C)CC1
C[C@@H]1CN([C@@H](C)CO)C(=O)c2cc(-c3cccc(C#N)c3)cnc2O[C@H]1CN(C)C(=O)c1ccccn1
Cc1cc(C)c(C#N)c(N2CCN(c3ccccc3)CC2)n1
Cc1cc(S(=O)(=O)Nc2ccc3ccccc3c2)c(C)s1
C=CS(=O)(=O)N(Cc1ccccc1Br)[C@H](CO)Cc1ccccc1
C=CCSc1nccc(-c2cc(Cl)sc2Cl)n1
O=C1C(Cl)=C(N2CCOCC2)C(=O)N1CCc1ccccc1
O=C(CCC1CCCN(C(=O)c2cc(C3CC3)[nH]n2)C1)N1CCN(c2ccccn2)CC1 (configuration not stated)
CN(C)c1ccnc2sc(C(N)=O)c(N)c12
Cc1noc(C)c1S(=O)(=O)N(C)C[C@H]1Oc2ccc(NS(=O)(=O)c3cccs3)cc2C(=O)N([C@H](C)CO)C[C@H]1C
Nc1cc(N)nc(SCC(=O)Nc2ccccc2N2CCOCC2)n1
